# Source: PubChem BioAssay AID1224860 (National Center for Advancing Translational Sciences (NCATS), 2016)
# Inconclusive results are not listed. Unmarked numbers belong to inactive results. Active and inactive are the calls of the source. Calls follow the shape of the dose curve; as a rule, active = well fitted cell-killing curve with a large enough effect; inconclusive = small, poorly fitted or top-dose-only effect; inactive = flat fitted curve, though single readings scatter.
# Test: Compound cytotoxicity measured by an ATP content assay as a counter-screen for lead compounds in human iPSC derived neural progenitor cells (hNPCs)
# Details: human iPSC-derived NPC viability, ATP luminescence; series mostly up to 46.1 µM; activity, negative = cytotoxicity: at the top concentration
# Procedure, shortened: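 Viability read as luminescent ATP content, 10 min at RT after reagent. Compound incubation of 6, 24 or 72 h on human iPSC-derived neural progenitors pre-cultured 16–20 h; values are percent inhibition.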
SMILES,"activity, negative = cytotoxicity [%]",Potency
CN(C)c1cc(NC(=O)CNC(C)(C)C)c(O)c2c1C[C@@H]1C[C@H]3[C@H](N(C)C)C(=O)C(C(N)=O)=C(O)[C@@]3(O)C(=O)C1=C2O,-7.78,–
CC=CC[C@@H](C)C(=O)[C@H]1C(=O)N[C@@H](C(C)C)C(=O)N(C)CC(=O)N(C)[C@@H](CC(C)C)C(=O)N[C@@H](C(C)C)C(=O)N(C)[C@@H](CC(C)C)C(=O)N[C@@H](C)C(=O)N[C@H](C)C(=O)N(C)[C@@H](CC(C)C)C(=O)N(C)[C@@H](CC(C)C)C(=O)N(C)[C@@H](C(C)C)C(=O)N1C,-13.2,–
CN1CC(=O)N/C1=N/C(=O)Nc1cccc(Cl)c1,-7.62,–
O=C(O)c1cc([N+](=O)[O-])ccc1NCCCc1ccccc1,-8.18,–
Nc1ccc(O)c(C(=O)O)c1,-2.85,–
NC(=O)c1cccc2[nH]c(-c3ccc([C@H]4CCCN4)cc3F)nc12,–,4.35 µM (active)
